Test results published in PubChem BioAssay (Tox21).
Inconclusive results are not listed. The source made the active and inactive calls. Unless noted, the call rests on the fitted dose curve; in most records, active means well fitted curve in the direction sought with a large enough effect in the repeat runs; inconclusive means weak or mixed curves; inactive means no such curve, though single readings can be large; an effect the other way counts as inactive or inconclusive.

Experiments:
[1] = qHTS assay for small molecule agonists of the p53 signaling pathway (AID 651631; calls by dose curve; further: nearly all actives have a fitted effect of over 15% in size)
How it was run: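 HCT-116 cells carrying a stable p53 response element–beta-lactamase reporter were plated, rested 5 h at 37 °C, then exposed to compound in DMSO for 16 h at 37 °C; reporter activity was read as FRET substrate fluorescence after 2 h at room temperature.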

[2] = qHTS assay for small molecules that induce genotoxicity in human embryonic kidney cells expressing luciferase-tagged ATAD5 (AID 651632); further: nearly all actives have a fitted effect of over 15% in size
How it was run: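 Luminescence read-out: after 16 hr compound exposure at 37C, ATAD5-luciferase HEK293T cells received Amplite, 30 min RT, then CCD imaging. A rise in signal marks genotoxic stress.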

[3] = qHTS assay for small molecule agonists of the p53 signaling pathway - cell viability (AID 651633; calls by dose curve; further: series mostly up to about 83 µM; nearly all actives have a fitted effect of over 30% in size)
How it was run: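 p53RE-bla cells were treated with compound for 16 hours at 37 C. Cytotoxicity was then measured as CellTiter-Glo luminescence after 30 min at room temperature.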

[4] = qHTS assay for small molecules that induce genotoxicity in human embryonic kidney cells expressing luciferase-tagged ATAD5 - cell viability (AID 651634; calls by dose curve; further: nearly all actives have a fitted effect of over 25% in size)
How it was run: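 HEK293T ATAD5-luc cells, 2,000/well; compound 15.5 hr, 37C/5% CO2; CellTiter-Fluor 30 min, 37C; fluorescence read.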

[5] = qHTS assay for small molecule disruptors of the mitochondrial membrane potential - cell viability (AID 720634; calls by dose curve;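 further: human HepG2 liver cancer cells; series mostly up to about 83 µM; nearly all actives have a fitted effect of over 20% in size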)
How it was run: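 Luminescence from CellTiter-Glo (ATP content) gave viability in HepG2 cells, read in the same wells as the MMP dye assay after 1 hr compound exposure at 37 C.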

[6] = qHTS assay for small molecule disruptors of the mitochondrial membrane potential (AID 720635)
How it was run: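 HepG2 cells exposed to compound 1 hr at 37C, then Mito-MPS dye 30 min. Ratio read of aggregate (540/590 nm) versus monomer (490/535 nm) fluorescence.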

[7] = qHTS assay to test for compound auto fluorescence at 590 nm (red) in HepG2 cells (AID 720674)
How it was run: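 Fluorescence at 590 nm emission following 540 nm excitation was recorded from HepG2 wells one hour after compound transfer, with DMSO-only wells as vehicle and Rose Bengal sodium equivalency as the scale.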

[8] = qHTS assay to test for compound auto fluorescence at 535 nm (green) in HepG2 cells (AID 720675)
[9] = qHTS assay to test for compound auto fluorescence at 590 nm (red) in HEK293 cells (AID 720679)
How it was run: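 Red channel, Ex/Em 540/590nm; signal expressed as equivalency to Rose Bengal sodium. HEK293, 2,000 cells/well, 10% dialyzed FBS; 23 nL compound pinned after 4-5 hr attachment; overnight 37C/5% CO2 before reading.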

[10] = qHTS assay to test for compound auto fluorescence at 535 nm (green) in HEK293 cells (AID 720680)
[11] = qHTS assay to test for compound auto fluorescence at 460 nm (blue) in HEK293 cell free culture (AID 720681)
How it was run: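 Compounds were added to cell-free DMEM with 10% FBS and fluorescence read directly. The blue channel used 405 nm excitation and 460 nm emission, with triamterene as the reference fluorophore.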

[12] = qHTS assay to test for compound auto fluorescence at 535 nm (green) in HEK293 cell free culture (AID 720682)
How it was run: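 Read-out: 485/535 nm fluorescence intensity, calibrated against fluorescein. Medium only (DMEM + 10% FBS, no cells); test compound or DMSO vehicle added by pintool before plate reading.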

[13] = qHTS assay to test for compound auto fluorescence at 590 nm (red) in HEK293 cell free culture (AID 720683)
How it was run: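 Cell-free wells of DMEM with 10% FBS received compound, and intrinsic fluorescence was read at excitation/emission 540/590 nm. Values expressed as equivalence to Rose Bengal sodium.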

[14] = qHTS assay to test for compound auto fluorescence at 590 nm (red) in HepG2 cell free culture (AID 720684)
How it was run: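 Auto fluorescence equivalency versus Rose Bengal sodium, red channel Ex/Em 540/590 nm; compounds in cell-free MEM/10% FBS; DMSO vehicle control.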

[15] = qHTS assay to test for compound auto fluorescence at 460 nm (blue) in HepG2 cell free culture (AID 720685)
How it was run: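 Cell-free plates of MEM plus 10% FBS received 23 nL compound or DMSO vehicle; blue-channel (405/460 nm) intensity scored against triamterene as reference fluorophore.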

[16] = qHTS assay to test for compound auto fluorescence at 460 nm (blue) in HepG2 cells (AID 720687)
How it was run: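 HepG2 cells in MEM with 10% FBS, attached overnight at 37 C, were exposed to compound or DMSO for 1 hr at 37 C, 5% CO2. Blue fluorescence was read at 405/460 nm, with triamterene as reference fluorophore.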

[17] = target: Glucocorticoid receptor (Homo sapiens) (UniProt P04150); experiment: qHTS assay to identify small molecule agonists of the glucocorticoid receptor (GR) signaling pathway (AID 720691; active means well fitted activation curve with a large enough effect in the signal ratio in the repeat runs, not every such curve was filed as active; the % refers to the signal ratio)
Sequence of Glucocorticoid receptor (Homo sapiens) (P04150 whole entry, looked up): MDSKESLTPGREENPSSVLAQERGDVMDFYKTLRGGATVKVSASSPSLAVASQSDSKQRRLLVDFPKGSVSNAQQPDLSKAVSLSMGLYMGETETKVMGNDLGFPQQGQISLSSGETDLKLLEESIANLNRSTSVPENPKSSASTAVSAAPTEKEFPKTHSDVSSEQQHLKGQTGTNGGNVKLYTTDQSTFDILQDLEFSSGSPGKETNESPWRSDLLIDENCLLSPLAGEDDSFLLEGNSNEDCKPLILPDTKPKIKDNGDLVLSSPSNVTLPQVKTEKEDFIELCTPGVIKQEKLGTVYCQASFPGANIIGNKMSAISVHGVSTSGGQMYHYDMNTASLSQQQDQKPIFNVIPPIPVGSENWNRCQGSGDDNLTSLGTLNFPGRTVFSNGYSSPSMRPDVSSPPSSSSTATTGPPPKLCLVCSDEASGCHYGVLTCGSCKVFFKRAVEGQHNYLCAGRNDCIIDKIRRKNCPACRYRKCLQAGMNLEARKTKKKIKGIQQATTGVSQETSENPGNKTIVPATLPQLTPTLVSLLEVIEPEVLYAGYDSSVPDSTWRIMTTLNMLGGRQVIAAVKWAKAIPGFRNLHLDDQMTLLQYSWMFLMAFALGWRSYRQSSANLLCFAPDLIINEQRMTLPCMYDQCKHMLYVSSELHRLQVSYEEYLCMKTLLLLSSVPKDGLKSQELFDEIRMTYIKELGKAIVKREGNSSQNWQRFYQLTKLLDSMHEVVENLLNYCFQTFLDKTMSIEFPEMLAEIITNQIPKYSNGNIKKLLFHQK
How it was run: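 HeLa GR-bla reporter line; cells pre-incubated 4 h, compound in DMSO 18 h at 37 C; LiveBLAzer B/G FRET substrate 2 h RT; fluorescence intensity read-out.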

[18] = target: Glucocorticoid receptor (Homo sapiens) (UniProt P04150); experiment: qHTS assay to identify small molecule antagonists of the glucocorticoid receptor (GR) signaling pathway (AID 720692; active means well fitted inhibition curve with a large enough effect in the signal ratio in the repeat runs, not every such curve was filed as active; the % refers to the signal ratio)
How it was run: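 Read-out: beta-lactamase FRET substrate fluorescence, 2 h at room temperature, in HeLa cells stably carrying a GRE-driven bla reporter. Compounds were co-incubated with 5 nM dexamethasone agonist (final) for 18 h at 37 C.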

[19] = qHTS assay to test for compound auto fluorescence at 460 nm (blue) in HEK293 cells (AID 720678)
How it was run: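 Blue read-out at excitation 405 nm and emission 460 nm follows overnight compound exposure of HEK293 cells at 37C in 5% CO2. Activity is given as auto fluorescence equivalency to triamterene.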

[20] = qHTS assay to test for compound auto fluorescence at 535 nm (green) in HepG2 cell free culture (AID 720686)
On the % scale 0 is the no-effect control and ±100 the full control effect.

CC(C)OC(=O)Cc1ccccc1
inactive: Potency [1] | Potency [2] | Potency [3] | Potency [4] | Potency [5] | Potency [6] | outcome [7] | outcome [8] | outcome [9] | outcome [10] | outcome [11] | outcome [12] | outcome [13] | outcome [14] | outcome [15] | outcome [16] | Potency [17] | Potency [18]

COc1cc(CC(C)N)c(OC)cc1Br (centres undefined)
inactive: Potency [1] | Potency [2] | Potency [3] | Potency [4] | Potency [5] | Potency [6] | outcome [7] | outcome [8] | outcome [19] | outcome [9] | outcome [10] | outcome [11] | outcome [12] | outcome [13] | outcome [14] | outcome [15] | outcome [20] | outcome [16]

Cc1ccccc1
inactive: Potency [1] | Potency [2] | Potency [3] | Potency [4] | Potency [5] | Potency [6] | Potency [17] | Potency [18]

C[N+]1(CCF)[C@@H]2CC[C@H]1CC(OC(=O)C(O)(c1ccccc1)c1ccccc1)C2 (some centres undefined)
inactive: Potency [1] | Potency [2] | Potency [3] | Potency [4] | Potency [5] | Potency [6] | outcome [7] | outcome [8] | outcome [19] | outcome [9] | outcome [10] | outcome [12] | outcome [13] | outcome [14] | outcome [15] | outcome [20] | outcome [16] | Potency [17] | Potency [18]

COC1CC(=C(c2cccs2)c2cccs2)C[N+](C)(C)C1 (centres undefined)
inactive: Potency [1] | Potency [2] | Potency [3] | Potency [4] | Potency [5] | Potency [6] | outcome [7] | outcome [8] | outcome [9] | outcome [10] | outcome [11] | outcome [12] | outcome [13] | outcome [14] | outcome [15] | outcome [20] | outcome [16] | Potency [17] | Potency [18]

CC1(C)CC(=O)CC(C)(C)N1[O]
inactive: Potency [1] | Potency [2] | Potency [3] | Potency [4] | Potency [5] | Potency [6] | outcome [7] | outcome [8] | outcome [19] | outcome [9] | outcome [10] | outcome [11] | outcome [12] | outcome [13] | outcome [14] | outcome [15] | outcome [20] | outcome [16]

CCCN(CCC)C(=O)Cc1c(-c2ccc(Cl)cc2)nc2ccc(Cl)cn12
inactive: Potency [1] | Potency [2] | Potency [3] | Potency [4] | Potency [5] | outcome [7] | outcome [8] | outcome [19] | outcome [9] | outcome [10] | outcome [11] | outcome [12] | outcome [13] | outcome [14] | outcome [15] | outcome [20] | outcome [16]

CCCCC1C(=O)NC(=O)N(C2CCCCC2)C1=O (centres undefined)
inactive: Potency [1] | Potency [2] | Potency [3] | Potency [4] | Potency [5] | Potency [6] | outcome [7] | outcome [8] | outcome [19] | outcome [9] | outcome [10] | outcome [11] | outcome [12] | outcome [13] | outcome [14] | outcome [15] | outcome [16] | Potency [17] | Potency [18]

CCOC(=O)C1OC1(C)c1ccccc1 (centres undefined)
inactive: Potency [1] | Potency [2] | Potency [4] | Potency [5] | Potency [6] | outcome [7] | outcome [8] | outcome [19] | outcome [9] | outcome [10] | outcome [11] | outcome [12] | outcome [13] | outcome [14] | outcome [15] | outcome [20] | outcome [16] | Potency [17] | Potency [18]

OC[P+](CO)(CO)CO
inactive: Potency [1] | Potency [2] | Potency [3] | Potency [4] | Potency [5] | outcome [7] | outcome [8] | outcome [19] | outcome [9] | outcome [10] | outcome [11] | outcome [12] | outcome [13] | outcome [14] | outcome [15] | outcome [20] | outcome [16] | Potency [17] | Potency [18]

N#CC1(N=NC2(C#N)CCCCC2)CCCCC1
inactive: Potency [1] | Potency [2] | Potency [4] | Potency [5] | Potency [6] | outcome [7] | outcome [8] | outcome [19] | outcome [9] | outcome [10] | outcome [11] | outcome [12] | outcome [13] | outcome [14] | outcome [15] | outcome [20] | outcome [16] | Potency [17] | Potency [18]

Cc1cnc(C2=NC(C)(C(C)C)C(=O)N2)c(C(=O)O)c1 (centres undefined)
inactive: Potency [1] | Potency [2] | Potency [3] | Potency [4] | Potency [5] | outcome [7] | outcome [8] | outcome [19] | outcome [9] | outcome [10] | outcome [11] | outcome [12] | outcome [13] | outcome [14] | outcome [15] | outcome [20] | outcome [16] | Potency [17] | Potency [18]

CCC(C)Cl (centres undefined)
inactive: Potency [1] | Potency [2] | Potency [4] | Potency [5] | Potency [6] | outcome [7] | outcome [8] | outcome [9] | outcome [10] | outcome [11] | outcome [12] | outcome [13] | outcome [14] | outcome [15] | outcome [20] | outcome [16] | Potency [17] | Potency [18]

O=C(O)c1cc(I)cc(I)c1I
inactive: Potency [1] | Potency [2] | Potency [4] | Potency [5] | Potency [6] | outcome [7] | outcome [8] | outcome [19] | outcome [9] | outcome [10] | outcome [11] | outcome [12] | outcome [13] | outcome [14] | outcome [15] | outcome [20] | outcome [16] | Potency [17] | Potency [18]

CCOC(=O)c1cncn1C(C)c1ccccc1 (centres undefined)
inactive: Potency [1] | Potency [2] | Potency [3] | Potency [4] | Potency [5] | fluorescence, relative to Rose Bengal [7] -0.315% [at 18.6 µM] | fluorescence, % of fluorescein control [8] 0.021% [at 18.6 µM] | fluorescence, % of triamterene [19] -0.152% [at 18.6 µM] | fluorescence, % of fluorescent control [9] 0.134% [at 18.6 µM] | fluorescence, % of fluorescein [10] -0.183% [at 18.6 µM] | activity change [12] -0.219% [at 18.6 µM] | fluorescence, % of fluorescent control [13] 0.175% [at 18.6 µM] | fluorescence, % of Rose Bengal [14] 0.117% [at 18.6 µM] | fluorescence, % of fluorescent control [15] -0.0673% [at 18.6 µM] | fluorescence, % of fluorescein control [20] 0.0291% [at 18.6 µM] | fluorescence, % of fluorescent control [16] 0.278% [at 18.6 µM] | Potency [17]

CC(C)(C)NCC(O)c1ccccc1Cl (centres undefined)
inactive: Potency [1] | Potency [2] | Potency [3] | Potency [4] | Potency [5] | outcome [7] | outcome [8] | outcome [19] | outcome [9] | outcome [10] | outcome [11] | outcome [12] | outcome [13] | outcome [14] | outcome [15] | outcome [16] | Potency [17] | Potency [18]
